Assay results reported in PubChem BioAssay (NCI).
Compounds without any hit were thinned out: in the full panel of roughly 79,000, 15% have a hit. Activity calls are given as the source filed them. Rule as the data show it: active = growth inhibition above about 70%; inactive = the rest.

Test: NCI Yeast Anticancer Drug Screen. Data for the mlh1 rad18 strain (AID 175)
Conditions: S. cerevisiae mlh1 rad18 strain growth inhibition; at 50.0 µM; active compounds read high
In short: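 A repair-deficient yeast strain is exposed to test compound, and growth is scored relative to vehicle-treated controls.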

Row | Compound | growth inhibition
1 | NS(=O)(=O)c1ccc(NC2=CC(=O)C(=O)c3ccccc32)cc1 | -11.6% (inactive)
2 | CC(=O)NC1CC(=O)N(c2ccccc2)C1=O (stereo not drawn) | -19.1% (inactive)
3 | O=C1Nc2ccccc2C1O (stereo not drawn) | -4.2% (inactive)
4 | N=c1ccn(CC(O)COc2ccccc2)cc1 (stereo not drawn) | 9.55% (inactive)
5 | CN(C)CCC(=O)N1CCc2c([nH]c3ccccc23)C1c1cccnc1 (stereo not drawn) | -40.5% (inactive)
6 | CCOC(=O)C(=[N+]=[N-])C(=O)CN1C(=O)c2ccccc2C1=O | -15.9% (inactive)
7 | CCCCCCCCCC/C=C/c1c(C)[nH]c2ccccc2c1=O | -11.1% (inactive)
8 | O=P12N(CCN1c1ccccc1)CCN2c1ccccc1 | -25.5% (inactive)
9 | O=C1OCC/C1=C1/NC2CCCCC2NC1=O (stereo not drawn) | -14.1% (inactive)
10 | C=C(C)C(=O)N1c2ccc(OC)cc2CC1C(=O)OCC (stereo not drawn) | 4.55% (inactive)
11 | C/C(=N\NC(=O)c1ccncc1)c1cccc(Br)c1 | 11.8% (inactive)
12 | NC(=O)SCC(=O)Nc1ccccc1O | -9.5% (inactive)
13 | CCCCOP(=O)(OCCCC)C(c1ccccc1)(c1ccccc1)c1ccccc1 | 59.6% (inactive)
14 | Cn1ncc(C(=O)O)c1[N+](=O)[O-] | 5.25% (inactive)
15 | CCNc1ncnc2c1cnn2C1CCCCC1 | -2.5% (inactive)
16 | C=CCOC1OC(CS(=O)(=O)O)C(OC(C)=O)C(OC(C)=O)C1OC(C)=O (stereo not drawn) | 15.9% (inactive)
17 | C=C(C)COc1ccc(-c2ccccc2)cc1 | -3.2% (inactive)
18 | O=S(=O)(O)ON=C1c2ccccc2-c2ccccc21 | -13.6% (inactive)
